# Screens deposited in PubChem BioAssay by several laboratories.
# ANO1 block = inhibitors of mouse TMEM16A calcium-activated chloride channel | Q8BHY3 | HEK293 TMEM16A/YFP iodide influx fluorescence, ionomycin | normalized B-score (activity score, 25-100; higher = stronger inhibition) at 10 µM | hit rate 1.2% among 310,000;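 active = ratio plate-corrected score three or more library SD toward inhibition, starting fluorescence score within five deviations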;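 also: score derived from kinetic fluorescence span divided by baseline fluorescence per well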
# GRK2 inh = human GRK2 inhibition via aptamer displacement; hit rate 0.59% among 330,000; inhibition of aptamer binding, % at 10 µM; bead flow cytometry, FAM-aptamer displacement from GRK2;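 active = inhibition of aptamer binding above 40%, roughly 3 SD of noise, on plates passing a quality check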;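 also: median bead fluorescence of bound FAM aptamer so fluorescent compounds give negative values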
# TLR4 MyD88 comp = blocks binding of human TLR4 to MyD88. O00206+Q99836. HeLa CL3-4 TLR4/MyD88 BLA complementation, FRET ratio. inhibition, % at 8.4 µM. hit rate 0.18% among 200,000. AID 861; in the data active = inhibition above about 25%
# ANO1 activ = activators or potentiators of mouse TMEM16A chloride channel | Q8BHY3 | HEK293 TMEM16A/YFP-H148Q/I152L, iodide quench fluorescence; hits give low values | B-score at 10 µM | hit rate 0.3% among 340,000 | AID 623877;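 active = fluorescence-ratio B-score plate-corrected deviation score at least 3 library SD below zero, with starting fluorescence score within 5 deviations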;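 also: channel opened by trigger with iodide after compound preincubation; score built on the fluorescence ratio of max minus min over baseline; more negative score means more quench and so TMEM16A activation or potentiation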
# TLR9-MyD88 inh = TLR9-MyD88 interaction inhibition; Q9NR96+Q99836; CHO BLA complementation TLR9-MyD88, CCF4 FRET ratio; inhibition, % at 4.98 µM; hit rate 0.21% among 340,000;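 active = inhibition above the mean over all tested compounds plus 3 SD, cut at about 21% in these data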
# NOD2-RIPK2 inh = blocks binding of human NOD2 to RIPK2. O43353. CHO BLA complementation NOD2-RIPK2, CCF4 ratio. inhibition, % at 4.98 µM. hit rate 0.38% among 360,000. AID 624267; in the data active = inhibition above about 21%
# Target sequence (O43353 whole entry, looked up): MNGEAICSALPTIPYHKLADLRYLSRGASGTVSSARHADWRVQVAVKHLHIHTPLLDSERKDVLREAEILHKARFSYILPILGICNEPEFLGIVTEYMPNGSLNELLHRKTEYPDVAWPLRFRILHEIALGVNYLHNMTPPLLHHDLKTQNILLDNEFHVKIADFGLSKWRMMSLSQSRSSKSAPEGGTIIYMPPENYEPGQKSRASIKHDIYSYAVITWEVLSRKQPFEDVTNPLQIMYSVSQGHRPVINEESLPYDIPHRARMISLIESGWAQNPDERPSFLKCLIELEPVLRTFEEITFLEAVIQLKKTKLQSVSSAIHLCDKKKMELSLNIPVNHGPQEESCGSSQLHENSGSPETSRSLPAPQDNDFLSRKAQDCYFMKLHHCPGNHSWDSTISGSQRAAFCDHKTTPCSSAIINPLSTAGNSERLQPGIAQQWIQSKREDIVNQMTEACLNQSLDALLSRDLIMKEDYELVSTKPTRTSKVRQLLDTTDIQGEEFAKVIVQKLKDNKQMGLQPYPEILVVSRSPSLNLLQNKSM
# GRK2 inh confirm = confirmation of human GRK2 inhibitors displacing RNA aptamer; shares compounds with GRK2 inh; bead-bound GRK2, FAM-aptamer displacement, flow cytometry; aptamer displacement, % at 10 µM; hit rate 4% among 2,000;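 active = aptamer displacement above 40%, near three times the noise of non-fluorescent compounds, on plates passing quality checks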;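 also: negative values mostly reflect intrinsic compound fluorescence rather than true enhancement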
# FAM quench CP1 = quenches fluorescent RNA aptamer, GRK2 hit artifact; fluorescence response (% of DMSO), % at 10 µM; Carboxyfluorescein RNA aptamer on beads, flow cytometry quenching; hits give low values; shares compounds with GRK2 inh; 2,000 tested, under 10 active;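 active = compounds that quench the bead-bound fluorescent RNA probe, cutting fluorescence to under half of the solvent control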;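 also: counterscreen run without GRK2 so only probe quenching by compound is measured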
# GRK2 CP2 = confirmation of human GRK2 inhibitors binding RNA aptamer site. shares compounds with GRK2 inh. inhibition of aptamer binding, % at 10 µM. 360 tested, under 10 active. bead-bound GRK2, FAM-aptamer displacement, flow cytometry;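 active = inhibition of aptamer binding above 40%, about triple the noise seen with nonglowing compounds, on plates passing quality control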;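 also: negative values mostly come from compounds that fluoresce themselves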
# FAM quench SP = quenches fluorescent RNA aptamer, GRK2 hit artifact; shares compounds with GRK2 inh; carboxyfluorescein RNA aptamer beads, flow cytometry quenching; hits give low values; fluorescence response vs DMSO, % at 10 µM; 360 tested, under 10 active;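 active = response vs DMSO under 50%, meaning signal dropped by over half, treated as fluorescence quencher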;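 also: labelled aptamer on streptavidin beads without GRK2 as a quench counter-screen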
# A number is an active result; i = inactive; nt = not tested or not shown. An excerpt weighted towards active compounds, which were near 2.2% of everything screened.
SMILES,ANO1 block,GRK2 inh,TLR4 MyD88 comp,ANO1 activ,TLR9-MyD88 inh,NOD2-RIPK2 inh,GRK2 inh confirm,FAM quench CP1,others
O=C(NCc1ccccc1Cl)C1CCCN1C(=O)Nc1ccccc1 (stereo unspecified),i,i,nt,i,i,i,nt,nt,
O=C(Nc1ccccc1)N(Cc1ccccc1)CC(O)C(F)(F)F (stereo unspecified),i,i,i,i,i,i,nt,nt,
O=S(=O)(Nc1cccc(-c2cn3c(n2)SCC3)c1)c1ccc(F)cc1F,i,i,nt,i,i,i,nt,nt,
CCSC1=N/C(=C\c2ccc(C(=O)O)cc2)C(=O)S1,i,i,i,i,i,i,nt,nt,
COc1ccc(NC(=O)C2(C)CCN2Cc2cccc(OC)c2F)cc1OC (stereo unspecified),nt,nt,nt,nt,nt,i,nt,nt,
CCOC(=O)C1CCN(CC(=O)Nc2c(C(=O)OC)[nH]c3cccc(C)c23)CC1,i,54,i,i,i,i,i,i,
CCc1cc2c(=O)c(-c3nc(C)cs3)coc2cc1OC(C)C(=O)NCCO (stereo unspecified),i,i,i,i,i,i,nt,nt,
Cc1nnc(NC(=O)c2nc(S(=O)(=O)Cc3ccccc3)ncc2Cl)s1,i,i,nt,i,i,i,nt,nt,
COc1ccccc1NS(=O)(=O)c1cccc(C(=O)OCC(=O)NC2CC2)c1,i,59,nt,i,i,i,i,i,
CCc1nnc(NS(=O)(=O)c2ccc(NC(=S)NC(=O)/C=C/c3ccccc3)cc2)s1,i,i,i,i,i,i,nt,nt,
Cc1c(N2C(=O)c3ccc4c5c(ccc(c35)C2=O)CC4)c(=O)n(-c2ccccc2)n1C,i,46,i,i,i,i,i,i,
Cc1nnc(SCCCN2C(=O)c3ccccc3C2=O)o1,i,i,i,i,i,i,i,i,
O=C(NC(=S)NC1CCCC1)c1ccccc1,i,i,nt,i,i,i,nt,nt,
COc1cc(C2C(C#N)=C(N)Oc3c2ccc2ccccc32)ccc1OCC(=O)Nc1ccc(C)cc1 (stereo unspecified),i,i,i,i,i,i,i,i,
CC(C)Oc1ccc(S(=O)(=O)N2CCOCC2)cc1NC(=O)Cc1c(F)cccc1Cl,i,i,nt,i,i,i,nt,nt,
Cn1c(=O)[nH]c(=O)c2c1nc(Br)n2CC(O)COc1ccccc1 (stereo unspecified),i,75,i,i,i,i,i,i,
CCOC(=O)[C@]12CCC=C1N(Cc1ccccc1)C(=O)[C@H](CC(=O)NCc1cccc(C(F)(F)F)c1)C2,nt,nt,nt,nt,nt,i,nt,nt,
COc1ccc(Nc2cccc3ccccc23)cc1,i,i,nt,i,i,i,nt,nt,
O=C(CN1C(=O)NC(Cc2ccccc2)C1=O)Nc1ccccc1F (stereo unspecified),nt,44,nt,i,i,i,nt,nt,GRK2 CP2=i;FAM quench SP=i
CCN(CC)c1nc(C#N)nc(N(CC)CC)n1,nt,nt,i,i,i,i,nt,nt,
O=C(NCCC1=CCCCC1)C1CCN(S(=O)(=O)N2CCCC2)CC1,i,i,i,i,i,i,nt,nt,
O=C(c1ccco1)N(CCCN1CCOCC1)c1nc(-c2ccc(Cl)cc2)cs1,i,i,i,i,i,i,i,i,
COc1cccc(-c2nnc(SCC3CNC(=O)O3)n2-c2ccc(Cl)cc2)c1 (stereo unspecified),i,i,i,i,i,i,nt,nt,
COc1cccc(CNC(=O)Cn2ccc3cc(S(=O)(=O)N4CCCC4)ccc32)c1,i,i,nt,i,i,i,nt,nt,
CCOc1ccc(CC(=O)NCc2ccc3c(c2)cc(C)n3C)cc1,i,i,i,i,i,i,i,i,
SMILES,ANO1 block,GRK2 inh,TLR4 MyD88 comp,ANO1 activ,TLR9-MyD88 inh,NOD2-RIPK2 inh,GRK2 inh confirm,FAM quench CP1,others
COc1ccc(CC(=O)Nc2nc(-c3ccc(F)c(F)c3)cs2)cc1,i,92.0,nt,i,i,i,i,i,
O=C1CC(C(=O)N2CCN(c3ccccn3)CC2)CN1Cc1ccccc1Cl (stereo unspecified),i,i,nt,i,i,i,nt,nt,
CCc1nc2ccc(C(=O)NCCCN(C)C)cn2c1N(CC)CCOC,nt,nt,nt,nt,nt,i,nt,nt,
CC(CC(=O)Nc1ccc(F)cc1)S(=O)(=O)c1ccc2c(c1)NC(=O)CO2 (stereo unspecified),i,i,nt,i,i,i,nt,nt,
CC1=C(C(=O)OC(C)C)C(c2cccs2)n2ncnc2N1 (stereo unspecified),i,85,i,i,i,i,i,i,
CC[C@@H](NC(=O)[C@H](Cc1ccccc1)NC(=O)CC[C@H]1O[C@@H](n2ccc(=O)[nH]c2=O)[C@H](O)[C@@H]1O)c1ccccc1,nt,nt,nt,nt,nt,i,nt,nt,
CC(=O)Nc1ccccc1C(=O)C(=O)Nc1cccc(C(=O)NCc2ccc(C)cc2)c1,i,i,i,nt,nt,nt,nt,nt,
COc1ccccc1S(=O)(=O)Cc1ccc(C(=O)NC(C)c2ccc3c(c2)OCCO3)o1 (stereo unspecified),i,i,i,i,i,i,i,i,
COc1cccc(CN(C)S(=O)(=O)c2ccccc2Br)c1,nt,i,nt,nt,i,i,nt,nt,
Cc1nnc(SCCOC(N)=O)n1C,nt,nt,i,i,i,i,nt,nt,
Cc1cc(=O)oc2cc(OCC(=O)Nc3nccs3)ccc12,i,57,nt,i,i,i,i,i,
COc1ccc(OC)c(CC(=O)Nc2ccc3c(c2)c(=O)n(C)n3Cc2cccc(C(F)(F)F)c2)c1,nt,nt,nt,nt,nt,i,nt,nt,
O=C(CCOc1ccccc1)NNC(=O)c1ccccc1,nt,i,nt,i,i,i,nt,nt,
Cc1c(N2C(=O)c3ccc(Br)cc3C2=O)c(=O)n(-c2ccccc2)n1C,i,i,i,i,i,i,nt,nt,
CN(C)C(=O)c1ccc(NC(=O)c2cccc(S(=O)(=O)N3CCCc4ccccc43)c2)cc1,i,i,nt,i,i,i,nt,nt,
O=C(CSc1nc2ccccc2[nH]1)Nc1nc(-c2cccc(Br)c2)cs1,i,75,i,i,i,i,nt,nt,GRK2 CP2=i;FAM quench SP=i
Cc1ccc(C(=O)Nc2cccc(C(=O)NCc3ccccc3)c2)cc1,i,i,i,i,i,i,i,i,
Cc1ccc(Cl)cc1-c1cc(C(=O)NCc2cc(C(F)(F)F)cc(C(F)(F)F)c2)[nH]n1,nt,nt,nt,nt,nt,i,nt,nt,
COCCN1C(=O)/C(=C/c2ccc(N3CCCC3)cc2)SC1=S,i,57,i,i,i,i,i,i,
